# The supplement of paper PMC9254222
# Over roughly 1,100 compounds, “Renilla luciferase signal (cell health) relative to plate median” has its median near 0.97; the highest 2% begin near 1.6. Only a selection was taken, and the highest values are over-represented in it overall.
# Test system: HEK293T (UBE3A T485A transfected, BAR Wnt reporter)
# Assay: Renilla luciferase signal (cell health) relative to plate median (fold (linear ratio)); higher = higher Renilla signal
# Details: 24 h
# Summary of the method: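 Chemicals at 0.01–100 uM were left on transfected HEK293T cells for 24 h, after a four-hour wait following transfection. The cells held a BAR firefly luciferase Wnt reporter, TK-Renilla and an expression plasmid. Wnt activity, as the firefly/Renilla ratio from a Dual-Glo luciferase readout, and cell health, as raw Renilla, were median-centred within each plate. Results average four biological replicates.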
smiles,measurement,setting,value
CCOC(=O)C(C)Oc1ccc(Oc2nc3ccc(Cl)cc3o2)cc1 (stereo not drawn) [Fenoxaprop-ethyl],Renilla luciferase signal,concentration: 0.01 uM,0.9
same,Renilla luciferase signal,concentration: 0.1 uM,0.851
same,Renilla luciferase signal,concentration: 1 uM,1.02
same,Renilla luciferase signal,concentration: 10 uM,1.13
same,Renilla luciferase signal,concentration: 100 uM,1.78
CCCCOC(=O)[C@@H](C)Oc1ccc(Oc2ccc(C(F)(F)F)cn2)cc1 [Fluazifop-P-butyl],Renilla luciferase signal,concentration: 0.01 uM,1.25
same,Renilla luciferase signal,concentration: 0.1 uM,1.18
same,Renilla luciferase signal,concentration: 1 uM,1.05
same,Renilla luciferase signal,concentration: 10 uM,1.22
same,Renilla luciferase signal,concentration: 100 uM,0.693
CCOCCOCCOCCO [2-[2-(2-Ethoxyethoxy)ethoxy]ethanol],Renilla luciferase signal,concentration: 0.1 uM,0.893
same,Renilla luciferase signal,concentration: 1 uM,0.862
same,Renilla luciferase signal,concentration: 10 uM,0.833
same,Renilla luciferase signal,concentration: 100 uM,0.954
"Nc1ccc(Nc2ccccc2)cc1 [N-Phenyl-1,4-benzenediamine]",Renilla luciferase signal,concentration: 0.1 uM,0.905
same,Renilla luciferase signal,concentration: 1 uM,0.984
same,Renilla luciferase signal,concentration: 10 uM,0.71
same,Renilla luciferase signal,concentration: 100 uM,0.204
Cc1ccc(C(C)C)cc1 [p-Cymene],Renilla luciferase signal,concentration: 0.1 uM,1.03
same,Renilla luciferase signal,concentration: 1 uM,0.949
same,Renilla luciferase signal,concentration: 10 uM,1.11
same,Renilla luciferase signal,concentration: 100 uM,1.51
CNC(CC(=O)O)C(=O)O (stereo not drawn),Renilla luciferase signal,concentration: 0.01 uM,1.02
same,Renilla luciferase signal,concentration: 0.1 uM,1.14
same,Renilla luciferase signal,concentration: 1 uM,0.949
same,Renilla luciferase signal,concentration: 10 uM,1.02
same,Renilla luciferase signal,concentration: 100 uM,1.9
C#CCOC(=O)[C@@H](C)Oc1ccc(Oc2ncc(Cl)cc2F)cc1 [Clodinafop-propargyl],Renilla luciferase signal,concentration: 0.01 uM,0.926
same,Renilla luciferase signal,concentration: 0.1 uM,1.11
same,Renilla luciferase signal,concentration: 1 uM,1.04
same,Renilla luciferase signal,concentration: 10 uM,1.01
same,Renilla luciferase signal,concentration: 100 uM,0.269
O=C(O)c1cc(/N=N/c2ccc(S(=O)(=O)Nc3ccccn3)cc2)ccc1O [Sulfasalazine],Renilla luciferase signal,concentration: 0.1 uM,0.788
same,Renilla luciferase signal,concentration: 1 uM,0.885
same,Renilla luciferase signal,concentration: 10 uM,0.691
same,Renilla luciferase signal,concentration: 100 uM,0.277
Cn1cc[nH]c1=S [Methimazole],Renilla luciferase signal,concentration: 0.1 uM,0.331
same,Renilla luciferase signal,concentration: 1 uM,0.23
same,Renilla luciferase signal,concentration: 10 uM,0.141
same,Renilla luciferase signal,concentration: 100 uM,2.27
S=C([S-])NCCNC(=S)[S-].[Mn+2] [Maneb],Renilla luciferase signal,concentration: 0.01 uM,0.874
same,Renilla luciferase signal,concentration: 0.1 uM,1.01
same,Renilla luciferase signal,concentration: 1 uM,0.995
same,Renilla luciferase signal,concentration: 10 uM,0.968
same,Renilla luciferase signal,concentration: 100 uM,0.105
Nc1ccc2c(c1)C(=O)c1ccccc1C2=O [2-Aminoanthraquinone],Renilla luciferase signal,concentration: 0.1 uM,1.16
same,Renilla luciferase signal,concentration: 1 uM,0.898
same,Renilla luciferase signal,concentration: 10 uM,0.829
same,Renilla luciferase signal,concentration: 100 uM,0.621
"C=CCc1cc(S(=O)(=O)c2ccc(O)c(CC=C)c2)ccc1O [4,4'-Sulfonylbis[2-(prop-2-en-1-yl)phenol]]",Renilla luciferase signal,concentration: 0.1 uM,1
same,Renilla luciferase signal,concentration: 1 uM,1.11
same,Renilla luciferase signal,concentration: 10 uM,1.34
same,Renilla luciferase signal,concentration: 100 uM,0.0284
Cc1ncc([C@@H](CCCCCCc2ccc3c(n2)NCCC3)CC(=O)O)cn1,Renilla luciferase signal,concentration: 0.1 uM,0.747
same,Renilla luciferase signal,concentration: 1 uM,0.794
same,Renilla luciferase signal,concentration: 10 uM,0.796
same,Renilla luciferase signal,concentration: 100 uM,0.82
O=[N+]([O-])c1ccc([O-])cc1.[Na+] [Sodium 4-nitrophenolate],Renilla luciferase signal,concentration: 0.1 uM,0.98
same,Renilla luciferase signal,concentration: 1 uM,0.86
same,Renilla luciferase signal,concentration: 10 uM,0.924
same,Renilla luciferase signal,concentration: 100 uM,0.669
"CC1(C)C(=O)N(Cl)C(=O)N1Cl [1,3-Dichloro-5,5-dimethylhydantoin]",Renilla luciferase signal,concentration: 0.1 uM,0.99
same,Renilla luciferase signal,concentration: 1 uM,1.06
same,Renilla luciferase signal,concentration: 10 uM,1.04
same,Renilla luciferase signal,concentration: 100 uM,0.988
CC(C)(C)C(O)C(Cc1ccc(Cl)cc1)n1cncn1 (stereo not drawn) [Paclobutrazol],Renilla luciferase signal,concentration: 0.01 uM,1.25
same,Renilla luciferase signal,concentration: 0.1 uM,1.16
same,Renilla luciferase signal,concentration: 1 uM,1.06
same,Renilla luciferase signal,concentration: 10 uM,1.22
same,Renilla luciferase signal,concentration: 100 uM,1.62
O=C(Nc1ccc(Cl)cc1)Nc1ccc(Cl)c(Cl)c1 [Triclocarban],Renilla luciferase signal,concentration: 0.1 uM,1
same,Renilla luciferase signal,concentration: 1 uM,0.895
same,Renilla luciferase signal,concentration: 10 uM,0.408
same,Renilla luciferase signal,concentration: 100 uM,0.021
NC(=O)N/N=C/c1ccc([N+](=O)[O-])o1 [Nitrofurazone],Renilla luciferase signal,concentration: 0.1 uM,1.03
same,Renilla luciferase signal,concentration: 1 uM,1.13
same,Renilla luciferase signal,concentration: 10 uM,1.44
same,Renilla luciferase signal,concentration: 100 uM,0.334
COC(=O)CSc1cc(/N=c2\sc(=O)n3n2CCCC3)c(F)cc1Cl [Fluthiacet-methyl],Renilla luciferase signal,concentration: 0.01 uM,1.03
same,Renilla luciferase signal,concentration: 0.1 uM,0.995
same,Renilla luciferase signal,concentration: 1 uM,1.1
same,Renilla luciferase signal,concentration: 10 uM,1
same,Renilla luciferase signal,concentration: 100 uM,1.21
CC[C@H]1OC(=O)[C@H](C)[C@@H](O[C@H]2C[C@@](C)(OC)[C@@H](O)[C@H](C)O2)[C@H](C)[C@@H](O[C@@H]2O[C@H](C)C[C@H](N(C)C)[C@H]2O)[C@](C)(O)C[C@@H](C)C(=O)[C@H](C)[C@@H](O)[C@]1(C)O [Erythromycin],Renilla luciferase signal,concentration: 0.1 uM,0.894
same,Renilla luciferase signal,concentration: 1 uM,1.14
same,Renilla luciferase signal,concentration: 10 uM,2.38
same,Renilla luciferase signal,concentration: 100 uM,5.97
Cc1nc(-c2ccccn2)ncc1C(=O)Nn1cc(C)c2cc(F)ccc21,Renilla luciferase signal,concentration: 0.1 uM,0.941
same,Renilla luciferase signal,concentration: 1 uM,0.877
same,Renilla luciferase signal,concentration: 10 uM,1.05
same,Renilla luciferase signal,concentration: 100 uM,1.02
CC(=O)OC1CC(C)OC(C)O1 (stereo not drawn) [Dimethoxane],Renilla luciferase signal,concentration: 0.1 uM,1.23
same,Renilla luciferase signal,concentration: 1 uM,1.1
same,Renilla luciferase signal,concentration: 10 uM,1.26
same,Renilla luciferase signal,concentration: 100 uM,1.63
Oc1cc2ccccc2c2ccccc12 [9-Phenanthrol],Renilla luciferase signal,concentration: 0.1 uM,1.08
same,Renilla luciferase signal,concentration: 1 uM,1.05
same,Renilla luciferase signal,concentration: 10 uM,1.01
same,Renilla luciferase signal,concentration: 100 uM,0.0207
Nc1ncn([C@@H]2O[C@H](CO)[C@@H](O)[C@H]2O)c(=O)n1 [5-azacytidine],Renilla luciferase signal,concentration: 0.01 uM,0.936
same,Renilla luciferase signal,concentration: 0.1 uM,0.572
same,Renilla luciferase signal,concentration: 1 uM,0.391
same,Renilla luciferase signal,concentration: 10 uM,0.138
same,Renilla luciferase signal,concentration: 100 uM,0.596
c1ccc(Nc2ccccc2)cc1 [Diphenylamine],Renilla luciferase signal,concentration: 0.01 uM,1.09
same,Renilla luciferase signal,concentration: 0.1 uM,1.05
same,Renilla luciferase signal,concentration: 1 uM,1.06
same,Renilla luciferase signal,concentration: 10 uM,1.09
same,Renilla luciferase signal,concentration: 100 uM,1.82
CCCCCCCCCCCCCCC [Pentadecane],Renilla luciferase signal,concentration: 0.1 uM,0.808
same,Renilla luciferase signal,concentration: 1 uM,0.899
same,Renilla luciferase signal,concentration: 10 uM,0.973
same,Renilla luciferase signal,concentration: 100 uM,1.16
CCCC(CCC)C(=O)O [Valproic acid],Renilla luciferase signal,concentration: 0.01 uM,0.788
same,Renilla luciferase signal,concentration: 0.1 uM,0.847
same,Renilla luciferase signal,concentration: 1 uM,0.87
same,Renilla luciferase signal,concentration: 10 uM,0.883
same,Renilla luciferase signal,concentration: 100 uM,1.56
CCCCCCCCC(=O)O [Nonanoic acid],Renilla luciferase signal,concentration: 0.1 uM,0.743
same,Renilla luciferase signal,concentration: 1 uM,0.854
same,Renilla luciferase signal,concentration: 10 uM,0.901
same,Renilla luciferase signal,concentration: 100 uM,0.975
CCOc1ccc2[nH]cc(C(=O)NCc3ccccc3)c(=O)c2n1,Renilla luciferase signal,concentration: 0.1 uM,1.05
same,Renilla luciferase signal,concentration: 1 uM,1.12
same,Renilla luciferase signal,concentration: 10 uM,1.22
same,Renilla luciferase signal,concentration: 100 uM,0.85
CCCCCCCC(=O)OC [Methyl octanoate],Renilla luciferase signal,concentration: 0.1 uM,1.03
same,Renilla luciferase signal,concentration: 1 uM,0.911
same,Renilla luciferase signal,concentration: 10 uM,1.04
same,Renilla luciferase signal,concentration: 100 uM,1.61
CCCCOC(=O)c1ccccc1 [Butyl benzoate],Renilla luciferase signal,concentration: 0.1 uM,0.872
same,Renilla luciferase signal,concentration: 1 uM,0.958
same,Renilla luciferase signal,concentration: 10 uM,1.1
same,Renilla luciferase signal,concentration: 100 uM,1.1
"CC(C)CC(C)(O)C#CC(C)(O)CC(C)C (stereo not drawn) [2,4,7,9-Tetramethyl-5-decyne-4,7-diol]",Renilla luciferase signal,concentration: 0.1 uM,0.987
same,Renilla luciferase signal,concentration: 1 uM,0.919
same,Renilla luciferase signal,concentration: 10 uM,0.966
same,Renilla luciferase signal,concentration: 100 uM,0.295
CCNc1ccccc1 [N-Ethylaniline],Renilla luciferase signal,concentration: 0.1 uM,1.01
same,Renilla luciferase signal,concentration: 1 uM,0.97
same,Renilla luciferase signal,concentration: 10 uM,1.08
same,Renilla luciferase signal,concentration: 100 uM,1.17
Cc1ccc2oc(CN(Cc3ccccc3)C(=O)Nc3c(F)cc(F)cc3F)c(-c3ccc(Cl)cc3)c2c1,Renilla luciferase signal,concentration: 0.1 uM,0.953
same,Renilla luciferase signal,concentration: 1 uM,0.858
same,Renilla luciferase signal,concentration: 10 uM,0.846
same,Renilla luciferase signal,concentration: 100 uM,0.482
CCCCCCC(C)OC(=O)COc1nc(F)c(Cl)c(N)c1Cl (stereo not drawn) [Fluroxypyr-meptyl],Renilla luciferase signal,concentration: 0.01 uM,1.04
same,Renilla luciferase signal,concentration: 0.1 uM,1.3
same,Renilla luciferase signal,concentration: 1 uM,1.15
same,Renilla luciferase signal,concentration: 10 uM,1.2
same,Renilla luciferase signal,concentration: 100 uM,2.31
"Nc1cccc(N)c1 [1,3-Benzenediamine]",Renilla luciferase signal,concentration: 0.1 uM,1.19
same,Renilla luciferase signal,concentration: 1 uM,1.05
same,Renilla luciferase signal,concentration: 10 uM,1.19
same,Renilla luciferase signal,concentration: 100 uM,1.74
Cn1c(=O)c2c(ncn2C)n(C)c1=O [Caffeine],Renilla luciferase signal,concentration: 0.01 uM,1.18
same,Renilla luciferase signal,concentration: 0.1 uM,0.946
same,Renilla luciferase signal,concentration: 1 uM,0.966
same,Renilla luciferase signal,concentration: 10 uM,0.989
same,Renilla luciferase signal,concentration: 100 uM,1.67
"OCCC(F)(F)C(F)(F)C(F)(F)C(F)(F)C(F)(F)C(F)(F)C(F)(F)C(F)(F)F [1,1,2,2-Tetrahydroperfluoro-1-decanol]",Renilla luciferase signal,concentration: 0.1 uM,0.4
same,Renilla luciferase signal,concentration: 1 uM,0.824
same,Renilla luciferase signal,concentration: 10 uM,0.813
same,Renilla luciferase signal,concentration: 100 uM,1.27
CCc1nc(N)nc(N)c1-c1ccc(Cl)cc1 [Pyrimethamine],Renilla luciferase signal,concentration: 0.1 uM,1.11
same,Renilla luciferase signal,concentration: 1 uM,1.06
same,Renilla luciferase signal,concentration: 10 uM,1.07
same,Renilla luciferase signal,concentration: 100 uM,0.0813
CCNc1nc(N)nc(Cl)n1 [Deisopropylatrazine],Renilla luciferase signal,concentration: 0.01 uM,0.898
same,Renilla luciferase signal,concentration: 0.1 uM,0.991
same,Renilla luciferase signal,concentration: 1 uM,0.951
same,Renilla luciferase signal,concentration: 10 uM,0.879
same,Renilla luciferase signal,concentration: 100 uM,0.243
